Test results published in PubChem BioAssay AID1159580 (chemical genetic matrix, 2015).
Where “and” joins values, the source holds several entries; their conditions need not be identical. Identical values can stand only once. Hit rate of the full screen: of about 5,500 compounds, about 2,000 (36%) were called active. Not shown: some 18% with an inconclusive outcome. No stated cut-off is given here; in the data, active means normalized growth mostly below about 0.91 (no sharp cut-off); inconclusive means no clear call, values can overlap the other calls; inactive means mostly above about 0.92. The list shows a part of the results.

Assay: chemical genetic growth profiling, strain panel (AID 1159580);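 further: tested at 20 µM; growth read once vehicle control cultures reached saturation at 30 °C; 1 = growth at the plate median or of vehicle wells; lower values mean less growth of the strain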
Conditions: S. cerevisiae deletion strains, growth OD

Measured: normalized growth

COc1ccc2c3c1O[C@H]1C[C@@H](O)C=C[C@@]31CCN(C)C2
inactive: locus YAL013W, strain DEP1, active compounds read low 1.01 | locus YAL021C, strain ccr4, active compounds read low 1.02 | locus YAL026C, strain drs2, active compounds read low 0.993 | locus YAL030W, strain snc1, active compounds read low 0.984 | locus YBL061C, strain skt5, active compounds read low 0.994 | locus YBR009C, strain hhf1, active compounds read low 1.01 | locus YBR021W, strain FUR4, active compounds read low 0.999 | locus YBR023C, strain chs3, active compounds read low 0.992 | locus YBR171W, strain sec66, active compounds read low 1.01 | locus YBR229C, strain ROT2, active compounds read low 1 | locus YBR231C, strain swc5, active compounds read low 0.984 | locus YBR279W, strain paf1, active compounds read low 0.992 | locus YCL011C, strain gbp2, active compounds read low 0.998 | locus YCL016C, strain dcc1, active compounds read low 0.999 | locus YCL029C, strain bik1, active compounds read low 1.02 | locus YCL061C, strain MRC1, active compounds read low 1.02 | locus YCL069W, strain vba3, active compounds read low 1 | locus YCR088W, strain abp1, active compounds read low 1 | locus YDL005C, strain med2, active compounds read low 0.995 | locus YDL035C, strain GPR1, active compounds read low 1.01 | locus YDL040C, strain nat1, active compounds read low 1 | locus YDL074C, strain BRE1, active compounds read low 1 | locus YDL101C, strain DUN1, active compounds read low 0.996 | locus YDL134C, strain PPH21, active compounds read low 1.01 | locus YDL185W, strain tfp1, active compounds read low 1.02 | locus YDL192W, strain arf1, active compounds read low 1.01 | locus YDR001C, strain nth1, active compounds read low 0.998 | locus YDR069C, strain doa4, active compounds read low 0.997 | locus YDR101C, strain arx1, active compounds read low 1.01 | locus YDR137W, strain rgp1, active compounds read low 1.03 | locus YDR150W, strain NUM1, active compounds read low 1.01 | locus YDR159W, strain sac3, active compounds read low 0.935 | locus YDR162C, strain NBP2, active compounds read low 0.97 | locus YDR195W, strain ref2 0.946 | locus YDR297W, strain sur2, active compounds read low 1.01 | locus YDR318W, strain mcm21, active compounds read low 1.05 | locus YDR334W, strain swr1, active compounds read low 0.994 | locus YDR335W, strain msn5, active compounds read low 1.02 | locus YDR388W, active compounds read low 1.01 | locus YDR392W, strain spt3, active compounds read low 1.05 | locus YDR502C, strain sam2, active compounds read low 1.01 | locus YEL003W, strain gim4, active compounds read low 0.985 | locus YEL037C, strain rad23, active compounds read low 1 | locus YEL061C, strain CIN8 (second series), active compounds read low 1.01 | locus YEL061C, strain CIN8, active compounds read low 1.01 | locus YER015W, strain faa2, active compounds read low 0.993 | locus YER016W, strain bim1, active compounds read low 1.01 | locus YER110C, active compounds read low 1.02 | locus YER111C, strain swi4, active compounds read low 0.997 | locus YER155C, strain BEM2 (second series), active compounds read low 1.01 | locus YER155C, strain BEM2, active compounds read low 0.998 | locus YER167W, strain BCK2, active compounds read low 1.03 | locus YFR010W, strain ubp6, active compounds read low 0.986 | locus YGL078C, strain dbp3, active compounds read low 0.992 | locus YGL086W, strain mad1, active compounds read low 1.04 | locus YGL167C, strain pmr1, active compounds read low 0.997 | locus YGL173C, strain kem1, active compounds read low 0.997 | locus YGL227W, strain vid30, active compounds read low 0.997 | locus YGL240W, strain doc1, active compounds read low 0.999 | locus YGL248W, strain PDE1, active compounds read low 1.01 | locus YGL253W, strain hxk2, active compounds read low 1.01 | locus YGR078C, strain PAC10, active compounds read low 0.981 | locus YGR135W, strain pre9, active compounds read low 1 | locus YGR229C, strain SMI1, active compounds read low 0.981 | locus YGR252W, strain gcn5, active compounds read low 1.08 | locus YHR013C, strain ard1, active compounds read low 1.01 | locus YHR027C, strain rpn1, active compounds read low 1 | locus YHR030C, strain SLT2, active compounds read low 1.01 and 0.985 | locus YHR079C, strain IRE1 (second series), active compounds read low 1.02 | locus YHR079C, strain IRE1, active compounds read low 0.989 | locus YHR094C, strain hxt1, active compounds read low 1.01 | locus YHR129C, strain ARP1, active compounds read low 1.01 | locus YHR142W, strain chs7, active compounds read low 0.982 | locus YHR200W, strain rpn10, active compounds read low 1.02 | locus YIL066C, strain RNR3, active compounds read low 1.01 | locus YIL073C, strain SPO22, active compounds read low 1.04 | locus YIL125W, strain kgd1, active compounds read low 1.01 | locus YIR030C, strain dcg1, active compounds read low 1.02 | locus YJL092W, strain hpr5, active compounds read low 1 | locus YJL095W, strain BCK1 (second series), active compounds read low 1.01 | locus YJL095W, strain BCK1, active compounds read low 1.01 and 0.995 | locus YJL115W, strain asf1, active compounds read low 1.01 | locus YJL129C, strain trk1, active compounds read low 0.983 | locus YJL134W, strain LCB3, active compounds read low 1.01 | locus YJL154C, strain vps35, active compounds read low 1.01 | locus YJL164C, strain tpk1, active compounds read low 1 | locus YJL166W, strain qcr8, active compounds read low 1.01 | locus YJL168C, strain set2, active compounds read low 1.01 | locus YJL187C, strain SWE1 (second series), active compounds read low 1 | locus YJR043C, strain POL32, active compounds read low 1.03 | locus YJR066W, strain TOR1, active compounds read low 0.935
